Screens from PubChem BioAssay.
Sampled rows, rich in hits. Any-hit rate of the full collection: about 19%.
KB-3-1 cytotox: KB-3-1 parental cell cytotoxicity; 400,000 tested, 1.4% active; KB-3-1 viability, CellTiter-Glo ATP luminescence, 72 h; Potency, µM (top dose mostly 46.1 µM), usual class: cytotoxic; note: nearly all actives have a fitted effect of over 60% in size
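Cells are dispensed, compounds pinned in, plates held at 37 °C for 72 h, then CellTiter-Glo is added and luminescence read after 10 minutes. Cell line: parental KB-3-1 in phenol-red-free DMEM, 10% FBS.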
DT40 TDP1 CPT: growth inhibition of DT40 Tdp1-/-;hTDP1 cells with camptothecin (screen for TDP1 inhibitors) | Potency, µM (top dose mostly 46.2 µM), for the others: at the top dose activity change, negative = growth inhibition, hits mostly inhibitors | 420,000 tested, 12% active | chicken DT40 Tdp1-/-;hTDP1 cells + 20 nM CPT, ATP luminescence, 48 h | AID 686979; note: nearly all actives have a fitted effect of over 55% in size
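Cell growth measured by CellTiter-Glo luminescence after a minimum 48 h, 37 C compound exposure with 20 nM CPT in Tdp1-knockout DT40 cells stably expressing hTDP1, seeded 400/well; qHTS titration format.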
HT1080NT lethal: kills 2HG-producing HT-1080-NT fibrosarcoma cells | HT-1080-NT fibrosarcoma viability, CellTiter-Glo ATP luminescence, 48 h | Potency, µM (series often up to 46.1 µM), inactives show at the top dose activity, negative = less viability, actives largely listed as cytotoxic | 360,000 tested, 1.6% active | AID 686970;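 note: NT is the 2HG producing partner of a matched IDH1 knockdown line; 0% = DMSO-treated cells and -100% = media-only wells without cells; nearly all actives have a fitted effect of over 55% in size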
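HT-1080-NT fibrosarcoma cells (2HG-overproducing), 750 cells/well in RPMI with 5% FBS, dosed after 2 h and incubated 48 h at 37C. CellTiter-Glo luminescence normalized to DMSO and no-cell wells; concentration-response curves fitted and classed.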
KB-V1 cytotox: KB-V1 MDR subline cytotoxicity | KB-V1 MDR cells viability, CellTiter-Glo, 72 h | 400,000 tested, 3.4% active | Potency, µM (doses to about 46.1 µM), hits mostly cytotoxic | AID 1347076; note: nearly all actives have a fitted effect of over 60% in size
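Cells of the MDR subline KB-V1 are plated, dosed with compound at multiple concentrations, and incubated 72 h at 37 degrees C; CellTiter-Glo is then added and luminescence read after 10 min.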
HT1080 IDH1KD tx: HT-1080 IDH1 knockdown cell toxicity (counter line) | HT-1080 IDH1 knockdown viability, ATP luminescence, 48 h | Potency, µM (doses to about 46.1 µM), inactives show top-dose activity, negative = toxicity, actives largely listed as cytotoxic | 360,000 tested, 2% active | AID 686971;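 note: 0% = DMSO wells and -100% = cell-free medium wells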
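Luminescent ATP read-out (CellTiter-Glo, 10 min at room temperature) after 48 h compound exposure at 37 °C gave viability of IDH1-knockdown HT-1080 cells. Activity was normalised to DMSO and cell-free wells, then fitted as concentration-response curves.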
DT40 TDP1 no CPT: qHTS for Inhibitors of human tyrosyl-DNA phosphodiesterase 1 (TDP1): qHTS in cells in absence of CPT | DT40 Tdp1-/- hTDP1 cells, no CPT, ATP luminescence, 48 h | Potency, µM (series often up to 46.2 µM), for inactives: top-dose activity change, negative = growth inhibition, actives largely listed as inhibitors | 420,000 tested, 15% active | AID 686978, 2013; note: nearly all actives have a fitted effect of over 55% in size
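Camptothecin absent (DMSO only). Human TDP1-complemented DT40 knockout cells, 400 cells/well, 37 °C for minimum 48 hr; ATP measured via CellTiter-Glo, 30 min dark incubation, luminescence.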
* marks the source's active call; other numbers are inactive results; i = inactive; ? = inconclusive; . = not tested or not shown; [ ] = remark or other dose. Calls come from the whole dose curve; as a rule, active = well fitted curve in the direction sought with a large enough effect; inconclusive = small, poorly fitted or top-dose-only effect, or another doubt; inactive = no such curve, though single readings can be large; an effect the other way counts as inactive or inconclusive. Unless noted, % is set by controls: 0 for no effect and ±100 for the full control effect; potency is the fitted concentration of half-maximal effect.

SMILES	KB-3-1 cytotox	DT40 TDP1 CPT	HT1080NT lethal	KB-V1 cytotox	HT1080 IDH1KD tx	DT40 TDP1 no CPT
COc1cccc(NC(=O)c2oc3ccccc3c2NC(=O)c2ccc(C(F)(F)F)cc2)c1	i	?	.	i	.	?
Cc1cc(C)n(CCc2nc(-c3ccc(C)o3)cs2)n1	i	?	17%	i	21%	16µM*
CCn1cc(C(=O)OCC(=O)Nc2cc(Cl)ccc2C)c(=O)c2ccc(C)nc21	i	-21%	.	i	.	-7%
Cc1oc2ccc(NS(=O)(=O)c3cccc4cccnc34)cc2c1C(=O)OC(C)C	i	?	-16%	?	-12%	?
COc1ccc(OC)c(CCNC(=O)c2cc3c(=O)n(C)c4ccccc4c3n2C)c1	i	?	.	i	.	23µM*
Cc1cc2nc(/C=C/c3nc4cc(C)c(C)cc4[nH]3)[nH]c2cc1C	i	1%	-4%	i	-9%	-21%
O=C(CCC(=O)Nc1ccc(Cl)cc1Cl)N/N=C/c1ccc([N+](=O)[O-])o1	?	2.6µM*	?	?	?	2.9µM*
N#CC1CC(c2ccccc2)Nc2cc(Cl)ccc2N1 (centres undefined)	?	16µM*	?	i	?	10µM*
O=C(CCCCCn1c(=S)[nH]c2cc3c(cc2c1=O)OCO3)N1CCN(Cc2ccccc2)CC1	i	9.2µM*	-14%	i	-25%	-29%
O=S(=O)(Nc1ccc(Br)cc1)c1cccc(NS(=O)(=O)c2cccs2)c1	i	-20%	-1%	i	-11%	-10%
Cc1ccc(NC(=O)C(=O)NCC(c2cccnc2)N2CCN(c3ccccc3F)CC2)cc1Cl (centres undefined)	i	21µM*	.	i	.	23µM*
COC(=O)[C@]12CCCCC=C1N(Cc1cccc3ccccc13)C(=O)[C@H](CC(=O)N1CCN(C(=O)C3CC3)CC1)C2	i	?	-11%	?	-12%	21µM*
CCOC(=O)c1c(NC(=S)Nc2ccc(Cl)cc2)sc2c1CCN(C)C2	i	16µM*	-26%	i	-19%	?
CCn1c2ccccc2c2cc(NC(=O)c3ccccc3[N+](=O)[O-])ccc21	?	21µM*	-18%	i	-23%	23µM*
CCN1CCCC1CNC(=O)c1cnn(-c2nccc(-c3cccs3)n2)c1C1CC1 (centres undefined)	.	6%[9.04 µM]	.	.	.	-13%
COc1ccc(Nc2nc(C)c3ccccc3n2)cc1	i	-12%	-15%	i	-11%	-26%
Cc1cnc(CNC(=O)c2ccc3sc([C@H]4C[C@H](O)[C@@H](CO)O4)nc3c2)cn1	i	?	?	i	12%	12%
CCOc1ccc(CCNC(=O)c2nnc(Cc3cc(OC)c(OC)c(OC)c3)o2)cc1OCC	i	21µM*	.	i	.	?
CCn1c(SCc2nc(-c3ccc(Cl)cc3)no2)nnc1-c1ccco1	i	?	-17%	?	?	21µM*
N#Cc1c(N)oc(-c2ccco2)c1-c1ccco1	i	?	-1%	i	-1%	16µM*
CC1(C)S[C@@H]2[C@H](NC(=O)[C@H](N)c3ccccc3)C(=O)N2[C@H]1C(=O)OCOC(=O)[C@@H]1N2C(=O)C[C@H]2S(=O)(=O)C1(C)C	.	7%	.	.	.	1%
O=C(Cc1cccs1)Nc1cccc(-c2nnc(-c3ccco3)o2)c1	i	16µM*	-9%	?	-13%	12µM*
Cn1nc(-c2ccccc2F)c2cc(C(=O)Nc3cc(F)ccc3F)sc21	i	?	.	i	.	?
Cc1cc(C)cc(N2C(=O)CN(Cc3sccc3C)C2=S)c1	i	-3%	0%	i	7%	-10%
CC(=O)Nc1cc(-c2cccc(C(=O)N(C)C)c2)cn2c(-c3ccccc3)cnc12	i	?	-30%	i	-18%	?
SMILES	KB-3-1 cytotox	DT40 TDP1 CPT	HT1080NT lethal	KB-V1 cytotox	HT1080 IDH1KD tx	DT40 TDP1 no CPT
CCCN(CCC)CCCNC(=O)c1cc2c(-c3ccc(OC)c(OC)c3)nn(C)c2s1	i	15µM*	?	?	21µM*	4.6µM*
Cc1ccc(C(=O)NCC(c2cccnc2)N2CCc3ccccc32)cc1C (centres undefined)	i	7.3µM*	.	i	.	15µM*
O=[N+]([O-])c1ccc(OCCCCN2CCc3ccccc3C2)cc1	i	-13%	-13%	i	-19%	?
COC(=O)c1sccc1S(=O)(=O)N(CC(=O)NCc1ccc(F)cc1)c1ccc(C)c(C)c1	i	?	.	i	.	-7%
O=C(Nc1ccc(-c2noc(CCc3ccccc3)n2)cc1)c1ccco1	i	18µM*	?	?	?	?
CCN(CC)C(=O)C1=C(C)N(CCCN2CCCC2=O)C(=O)C(CC(=O)NCc2cccc3ccccc23)C1 (centres undefined)	i	-17%	10%	?	-5%	?
COC(=O)[C@@H](Cc1ccccc1)NC(=O)NCCc1ccc(OC)c(OC)c1	i	-2%	3%	i	9%	-34%
CC(C)c1ccc(NC(=O)c2cc(S(=O)(=O)N3CCCCC3)cn2C)cc1	i	-15%	.	i	.	-13%
CC1=NOC(=O)/C1=C\c1ccc(-c2ccc(Cl)cc2Cl)o1	?	13µM*	?	?	?	12µM*
CC(=O)Nc1ccc(C(=O)OCC(=O)NCc2cccs2)cc1	i	-2%	5%	i	7%	12%
O=C(NC1CCCCCC1)c1c2c(nc3ccccc13)CCN(Cc1ccccc1)C2	i	18µM*	14%	i	16%	29µM*
Cc1ccc(NC(=O)C(=O)NCC(c2cccnc2)N2CCN(C)CC2)cc1C (centres undefined)	i	-2%	.	i	.	-4%
CC(C)CC(=O)NC(c1ccccc1Cl)c1c(O)ccc2ccccc12 (centres undefined)	?	?	-26%	21µM*	?	-112%
Cc1ccc(-c2ccc(S(=O)(=O)NCC3CCCO3)cc2)cc1 (centres undefined)	i	?	-16%	?	?	?
NC(=O)C1(N2CCCCC2)CCN(C(=S)Nc2cc(F)cc(F)c2)CC1	i	3%	-1%	i	-16%	-20%
O=C(N/N=C/c1ccco1)c1cc(-c2ccc3ccccc3c2)n[nH]1	i	13µM*	?	i	?	23µM*
